# Laboratory results reported in PubChem BioAssay AID1626 (SRMLSC, 2009).
# Hit rate of the full screen: of about 220,000 compounds, about 2,000 (0.91%) were called active. Not shown: some 2% with an inconclusive outcome. No stated cut-off is given here; in the data, inconclusive means inhibition above about 80% without an active follow-up result; inactive means below that; test concentration not stated here. Only a sample is shown. Results with a measured potency or affinity are listed apart.
# Assay: M. tuberculosis H37Rv growth inhibitors, H37Rv strain (AID 1626);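 further: bacteria incubated seven days before Alamar blue readout; 0% = bacteria only wells and 100% = bacteria with antibiotic wells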
# Conditions: active compounds read high, concentration not given here
row,Compound,inhibition
1,O=[N+]([O-])c1cc(C(F)(F)F)ccc1NCCCN1CCOCC1,7.61% (inactive)
2,COc1cc(C(=O)Nc2cc(C)cc(C)c2)c(-n2cnnn2)cc1OC,5.79% (inactive)
3,CCC(C)OC(=O)C1=C(C)O[C@]23OC(N)=C(C#N)[C@]12C(=O)c1ccccc13 (some centres undefined),3.72% (inactive)
4,Clc1ccc(-c2ccn[nH]2)cc1,58.5% (inactive)
5,COC(=O)c1ccc(NS(=O)(=O)c2ccc3c(c2)oc(=O)n3C)cc1,-7.58% (inactive)
6,CCOC(=O)C1CCN(c2nc(C)cc(C)c2C#N)CC1,2.49% (inactive)
7,Cn1c(SC2=CS(=O)(=O)c3ccccc32)nc2ccccc21,54.9% (inactive)
8,Cc1cc(C)nc(SC2=CS(=O)(=O)c3ccccc32)n1,3.84% (inactive)
9,CCOC(=O)c1sc(NC(=O)CSc2nncn2C)nc1C,4.68% (inactive)
10,O=C(c1ccc(N2C(=O)C3C4c5ccccc5C(c5ccccc54)C3C2=O)cc1)N1CCOCC1 (centres undefined),-4.29% (inactive)
11,COC(=O)c1sc(OC)cc1OCc1ccc(C)cc1,-1.7% (inactive)
12,COc1ccccc1NC(=O)c1ccc([N+](=O)[O-])cc1[N+](=O)[O-],3.09% (inactive)
13,CCC(NC(=O)c1ccc([N+](=O)[O-])cc1[N+](=O)[O-])c1ccccc1 (centres undefined),-5.13% (inactive)
14,O=C(NCCCn1ccnc1)c1cn(-c2ccccc2)nc1-c1ccc(F)cc1,4.17% (inactive)
15,N#C/C(=C\c1ccc([N+](=O)[O-])cc1)C(=O)NCCCn1ccnc1,3.27% (inactive)
16,CCSc1ccc(-c2nn(-c3ccccc3)cc2/C=C(/C#N)C(=O)NCCCOC)cc1,-5.12% (inactive)
17,CCCSc1ccc(-c2nn(-c3ccccc3)cc2/C=C(/C#N)C(=O)NCCCOC)cc1,-7.18% (inactive)
18,CSCCC(NS(=O)(=O)c1ccc(Cl)cc1)C(=O)OCC(=O)c1c(C)[nH]c2ccccc12 (centres undefined),-2.72% (inactive)
19,C/C=C(\C)C(=O)N1CC2(CC(c3cccc(NC(=O)CC(c4ccccc4)c4ccccc4)c3)=NO2)C[C@H]1C(N)=O (some centres undefined),4.13% (inactive)
20,COc1ccccc1C(=O)C1CCCN(C(=O)CCC(=O)c2ccccc2)C1 (centres undefined),4.79% (inactive)
21,O=C(CNc1cccc2ccccc12)N/N=C/C=C/c1ccco1,-2.95% (inactive)
22,CCOC(=O)c1c(C)n(-c2ccc(C)cc2)c2ccc(OCC(O)CNCC3CCCO3)cc12 (centres undefined),0.55% (inactive)
23,CCOC(=O)c1c(C)n(-c2ccc(C)cc2)c2ccc(OCC(O)CN3CCN(C)CC3)cc12 (centres undefined),-2.8% (inactive)
24,Cc1cccc(N(C(=O)C(F)(F)F)C(C(=O)NC2CCCCC2)c2cccs2)c1 (centres undefined),-0.05% (inactive)
